One assay has as its system CRL-7250. Kind of assay: Cytotoxic Profiling of Annotated Libraries Using Quantitative High-Throughput Screening (AID 1296008). Also: potency is read from the fitted curve at half-maximal effect. As to max response: % is scaled to controls: 0 for no effect and ±100 for the full control effect. The note with it: Five cell lines viability, CellTiter-Glo ATP luminescence, 48-72 h; max response: hits give low values. The gist of the method: (§1)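 Cytotoxicity was measured as CellTiter-Glo ATP luminescence, read after 10 min at room temperature. Compound treatment of the cells lasted 48 or 72 hr at 37 degrees Celsius in a qHTS format.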
(In ATP-based viability assays light output follows the ATP content of the culture.)

Assay [1] has as its system HaCat. The assay is described as above. The note with it: Five cell lines viability, CellTiter-Glo ATP luminescence, 48-72 h; max response: hits give low values. The gist of the method: as §1
The subject of the next assay is KB-3-1. Described as above. As to conditions: Five cell lines viability, CellTiter-Glo ATP luminescence, 48-72 h; max response: hits give low values. The gist of the method:
as §1

For a further assay, the system named is NIH3T3. The description is as above. As to conditions: Five cell lines viability, CellTiter-Glo ATP luminescence, 48-72 h; max response: hits give low values. The gist of the method: as §1
Assay [2] concerns HACAT. Kind of assay: qHTS assay to identify novel small-molecules to repurpose for Merkel cell carcinoma treatment (AID 1296009). As to conditions: MCC and control cell lines, CellTiter-Glo viability, 72 h; at 44.8 µM (top of the series) unless noted. The gist of the method: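 Cell viability, measured as CellTiter-Glo luminescence, was normalized between DMSO and no-cell wells. The cells had been exposed to 8- or 11-point compound dilutions for 72 hr at 37 degree celsius.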
(In qHTS, concentration-response curves come from the screen itself.)

Structures are written as SMILES. Results filed as inconclusive are left out. Unmarked numbers belong to inactive results. Activity calls are given as the source filed them. Calls follow the shape of the dose curve; as a rule, active = well fitted inhibition curve with a large enough effect; inconclusive = small, poorly fitted or top-dose-only effect; inactive = flat fitted curve, though single readings scatter.
Also: nearly all actives have a fitted effect of over 60% in size.

Turning to `C=CC(C)(O)CC/C=C(\C)C(=O)OC1C(O)C(CO)OC(OC(=O)C23CCC(C)(C)CC2C2=CCC4C5(C)CCC(OC6OC(COC7OCC(OC(C)=O)C(O)C7OC7OC(COC(C)=O)C(O)C(O)C7OC(C)=O)C(O)C(O)C6OC6OCC(O)C(O)C6O)C(C)(C)C5CCC4(C)C2(C)C(O)C3O)C1OC1OCC(OC2OCC(O)C(OC3OCC(O)C(O)C3O)C2O)C(O)C1O` (centres undefined), the Potency in the assay with CRL-7250 is 0.891 µM (active). Further, the max response was -18.3% with HaCat [1], -19.5% with KB-3-1 and -5.37% with NIH3T3.
Turning to `Cc1ccc(-c2ncc[nH]2)cc1NC(=O)c1ccc(OCc2ccccn2)cc1`, the max response is -5.69% in the assay on CRL-7250, -1.78% with KB-3-1 and -1.84% in the assay with NIH3T3. Further, the compound was called inactive with HaCat [1] and in the assay on HACAT [2].
Regarding `C/C=C(/C)C(=O)OC1C=C2C3C(C)C(C)C(OC(=O)C(C)C(C)O)CC3(C)CCC2(C)C2(C)CC(OC(C)=O)C3C(C)(C)C(O)C(=O)CC3(C)C12` (centres undefined), the max response was 0.415% with CRL-7250, 5.54% with KB-3-1 and -9.86% in the assay with NIH3T3. In addition, the compound was classed as inactive in the assay on HaCat [1]. Besides, the outcome in the assay on HACAT [2] is “inactive [at 17.4 µM]”.
Turning to `O=C(O)c1cccc(-c2ccc(-c3cn(C(=O)N4CCCCC4Cc4ccccc4)nn3)cc2)c1` (centres undefined), the max response in the assay on CRL-7250 is 0.106%; with HaCat [1], -16.1%; with KB-3-1, 9.26%; with NIH3T3, -1.06%.
In the case of `O=C(O)c1ccc(S(=O)(=O)N(Cc2ccc(OC(F)(F)F)cc2)c2ncc(C(F)(F)F)cc2Cl)cc1`, the values for the max response in the assay on CRL-7250, in the assay with KB-3-1 and in the assay with NIH3T3 were -3.34%, 0.52% and -0.0805%, respectively. Moreover, the compound was classed as inactive with HaCat [1] and with HACAT [2].
Take `CC(=O)OC[C@]12[C@H](OC(C)=O)[C@H](OC(=O)c3ccccc3)[C@@H]3[C@@H](OC(C)=O)[C@]1(OC3(C)C)[C@H](C)C[C@H](OC(C)=O)[C@@H]2OC(=O)c1ccccc1`: in the assay with CRL-7250, the call was inactive. Moreover, the max response with HaCat [1] is -0.678%; in the assay on KB-3-1, 4.67%; in the assay on NIH3T3, 3.09%.
In the same order, the values of `C[C@@H]1CC[C@@]23CC[C@]4(C)[C@@](C=CC5[C@@]6(C)CC[C@H](O)C(C)(C)C6CC[C@]54C)(OC2=O)C3[C@H]1C` (some centres undefined) are “inactive”, -10.7%, 7.23% and 0.572%.
For the compound `CC1(C)CC[C@]23CO[C@@]4(CCC5[C@@]6(C)CC[C@H](O[C@@H]7OC[C@H](O[C@@H]8O[C@H](CO)[C@@H](O)[C@H](O)[C@H]8O[C@@H]8OC[C@@H](O)[C@H](O)[C@H]8O)[C@H](O)[C@H]7O)[C@@](C)(CO)C6CC[C@@]5(C)[C@]4(C)CC2=O)[C@@H]3C1` (some centres undefined), the max response in the assay with CRL-7250 is -12.4%; with HaCat [1], 2.87%; with NIH3T3, -14.1%. The outcome in the assay with KB-3-1 was inactive.
Turning to `CC(C)=CCCC1(C)C2CCC1(C)C(O)C2` (centres undefined), the max response was -2.07% in the assay on CRL-7250, -23% in the assay on HaCat [1], -23.6% with KB-3-1 and 0.907% in the assay with NIH3T3.
On to `CCNC(=O)N1CCCN(c2ccc(C(=O)NCCc3ccc(Cl)cc3Cl)cc2NC(=O)c2cccc(Cl)c2)CC1`, for which the max response was -3.91% with CRL-7250, -2.47% in the assay with KB-3-1 and 2.92% with NIH3T3. Also, the call with HaCat [1] and with HACAT [2] was inactive.
In the case of `Cc1cc2c(N3CCCC3)nc(N3CCCC3)nc2n1C`, the figures for the max response in the assay with CRL-7250, with KB-3-1 and in the assay with NIH3T3 were 1.58%, -0.182% and -2.11%, respectively. Further, the compound was called inactive with HaCat [1] and with HACAT [2].
As to `CC(C)[C@@H](c1ccc(C(F)(F)F)cc1CN(Cc1cc(C(F)(F)F)cc(C(F)(F)F)c1)c1nnn(C)n1)N1CCC(C(=O)O)CC1`, the max response with CRL-7250 is -8.05%; in the assay on KB-3-1, -11.9%; with NIH3T3, 4.8%. For the same compound, the compound was called inactive in the assay on HaCat [1] and with HACAT [2].
For `CC(=O)O[C@]1(C(C)=O)CC[C@H]2[C@@H]3CCC4=CC(=O)CCC4=C3[C@@H](c3ccc(N(C)C)cc3)C[C@@]21C`, the compound was called inactive in the assay on CRL-7250, with HaCat [1] and in the assay with HACAT [2]. Further, the max response is -14.7% with KB-3-1 and -1.52% in the assay with NIH3T3.
For the compound `O=C([C@@H](Cc1cccc(C(F)(F)F)c1)NS(=O)(=O)c1cc(F)c2c(c1)CCNC2)N1CCCC1`, the result in the assay on CRL-7250, in the assay on HaCat [1], in the assay on KB-3-1, in the assay on NIH3T3 and with HACAT [2] was inactive.
In the case of `CC1=C2C[C@@]3(C)C(CCC[C@@H]3C)C(O)C2OC1=O` (some centres undefined), the max response in the assay with CRL-7250 was 2.27%; in the assay on KB-3-1 it was 5.15%. For the same compound, the outcome in the assay on HaCat [1], in the assay with NIH3T3 and in the assay on HACAT [2] was inactive.
Consider `Cc1ccc(OC[C@H](O)[C@H](C)NC(C)C)c2c1CCC2`, for which the max response in the assay with CRL-7250 is -3.77%; in the assay on KB-3-1, 5.3%; with NIH3T3, 0.0465%. Also, the result in the assay with HaCat [1] and with HACAT [2] was inactive.
As to `COc1ccc(NC(=O)c2ccc(-c3ccc(C(=N)N)cc3C)cc2)cc1N1CCN(C)CC1`, the max response in the assay on CRL-7250 is 4.07%; with KB-3-1, -9.57%; in the assay with NIH3T3 it was 2.92%. In addition, the compound was classed as inactive in the assay with HaCat [1] and in the assay on HACAT [2].

The values above are taken from PubChem BioAssay (NCATS).
